For 40 compounds, growth inhibition results are on record in PubChem BioAssay (NCI).

The structures appear in SMILES notation. This is part of a sample that, as a whole, favours compounds with a hit. Of some 79,000 tested, about 15% had one in any assay. Values without a mark were called inactive. Activity calls are given as the source filed them. Rule as the data show it: active = growth inhibition above about 70%; inactive = the rest. *1 amine or outer side, *2 acyl side, *3 side chain or, on linkers, in order; H or OH if unused. Where a SMILES comes first, the peptide text is derived from it. Bridges are numbered along the chain shown (N, C = ends). [ ]: non-standard residue; d: D form. The star is where a group is joined. X16 = CC(C)C(C)C(C(=O)[*:2])N(C)[*:1]; Picolinoyl(3-OH) = O=C(c1ncccc1O)*; NMePhg = CN[CH](C(=O)O)c1ccccc1; Hyp = O=C(O)[CH]1C[CH](O)CN1; Sar = CNCC(=O)O

A short description of this test: NCI Yeast Anticancer Drug Screen. Data for the mlh1 rad18 strain (AID 175). To be noted: S. cerevisiae mlh1 rad18 strain growth inhibition; at 50.0 µM; hits give high values. The method, then: Growth inhibition of yeast strains with defined genetic alterations is measured as a screen for potential anti-cancer activity. Selected strains with alterations in DNA damage repair or cell cycle control were exposed to compounds and growth inhibition was measured relative to vehicle treated controls. The strain used in this assay is mlh1 rad18
Regarding `O=C(O)C1CSC(c2cccs2)N1` (stereo not given), the growth inhibition is -8.1%.

Turning to `CCCC(=O)Nc1cc(C(=O)N2C[C@H]3C[C@@]34C2=CC(=O)c2[nH]cc(C)c24)n(COC)c1`, the growth inhibition was 69.8%.

With `Cc1nc2ccccc2c(=O)n1NC(=S)Nc1ccc(Cl)cc1`, the growth inhibition was -14.9%.

Consider `CCOC(=O)c1cnc(=S)[nH]c1N`, for which the growth inhibition is -43.5%.

Turning to `CC(=O)c1cc(Cl)ccc1OCC(O)CNc1ccc(Cl)cc1C(=O)c1ccccc1` (stereo not given), the growth inhibition is 7.15%.

As for `O=C(Nc1ccsc1)c1ccccc1`, the growth inhibition was -3.25%.

In the case of `c1ccn2c(CCc3nnc4ccccn34)nnc2c1`, the growth inhibition is -13.1%.

Regarding `CCc1ccccc1NC(=O)C(=O)C(C(=O)c1ccc(OC)cc1)c1ccc(OC)cc1` (stereo not given), the growth inhibition was 9.05%.

`CN(C)c1ccc(/C=C(\C#N)c2c(Cl)cccc2Cl)cc1`: the growth inhibition is -5.75%.

With `CCOC(OCC)/C(C)=N/N(C)C`, the growth inhibition is -2.5%.

For the compound `CCOC(=O)c1nnsc1NC(=O)Nc1ccc(Cc2ccc(NC(=O)Nc3snnc3C(=O)OCC)cc2)cc1`, the growth inhibition is 10.3%.

Regarding `CC1CC12OC(=O)N(c1cc(Cl)cc(Cl)c1)C2=O` (stereo not given), the growth inhibition is 16.6%.

For the compound `CCOC(=O)C1Cc2cc(C)c(C)cc2N(C)C1=O` (stereo not given), the growth inhibition was -3.6%.

As for `CN(CN(C)/N=C/c1ccc(Cl)cc1)/N=C/c1ccc(Cl)cc1`, the growth inhibition was 10.1%.

As to `CCCCOC(=O)NCNC(=O)OCCCC`, the growth inhibition is 14.9%.

Turning to `c1ccc(C2(c3ccccc3)c3ccccc3-c3ccccc32)cc1`, the growth inhibition is 2.2%.

With `CC[N+](C)(CC)CCOc1ccc(Cc2nc3c([nH]2)c(=O)n(C)c(=O)n3C)cc1`, the growth inhibition was 19.6%.

Turning to `CCN1CCCC(N)C1` (stereo not given), the growth inhibition was -27.9%.

With `CC(=O)Nc1ccc2c(Br)ccc3c2c1CC3`, the growth inhibition is -4.45%.

For `O=C(OCC1OC(n2cnc3c(Cl)ncnc32)C(OC(=O)c2ccccc2)C1OC(=O)c1ccccc1)c1ccccc1` (stereo not given), the growth inhibition was -13.3%.

As for `CC(=O)c1c(-c2ccccc2)noc1C`, the growth inhibition was -1.4%.

In the case of `C1#CCSCC#CCSC1`, the growth inhibition is 24%.

Regarding `CCCCCCCCCC(=O)N(C)OC`, the growth inhibition is 18.1%.

Take `CSC1=NC=C(C#N)C2=NC(c3ccc(Cl)cc3)NN12` (stereo not given): the growth inhibition is 14.7%.

For the compound `CC(C)CC1NC(=O)C(NC(=O)c2ncccc2O)C(C)OC(=O)C(c2ccccc2)N(C)C(=O)C(C)NC(=O)C(C(C)C(C)C)N(C)C(=O)CN(C)C(=O)C2CC(O)CN2C1=O` (stereo not given) ({Picolinoyl(3-OH)}-TL[Hyp][Sar][X16]A[NMePhg]; ester 1-C; configuration not given here), the growth inhibition is -2.35%.

With `OCC(OC/C=C/CCl)c1ccc(Cl)cc1` (stereo not given), the growth inhibition is -15.9%.

For `CC(C)=CCNc1ncnc2c1ncn2CCC#N`, the growth inhibition is -21.4%.

Consider `CC(=O)OC1/C=C(\C)C(OC(C)=O)C/C=C(/C)CCC2C(/C=C/C1=O)C2(C)C` (stereo not given), for which the growth inhibition was 74% (active).

In the case of `COC(=O)c1ccccc1N=NNc1ccc(C)c(Cl)c1`, the growth inhibition is 5.15%.

Take `O=C1CC(=O)N(CCc2ccccc2)S(=O)(=O)N1CCc1ccccc1`: the growth inhibition was -32.8%.

Consider `Cc1cc(NS(=O)(=O)c2ccc(Nc3c4ccccc4nc4c(C(=O)NCCN(C)C)ccc(Cl)c34)cc2)no1`, for which the growth inhibition was 63.5%.

For `CN(C)c1ccc([O-])cc1.CN(C)c1ccc([O-])cc1.CN(C)c1ccc([O-])cc1.CN(C)c1ccc([O-])cc1.[Ti+4]`, the growth inhibition was -2.6%.

With `O=C(/C=C/c1ccc(F)c(F)c1)OCCc1ccccc1`, the growth inhibition was 27.2%.

In the case of `O=Cc1cc2c(cc1Br)OCO2`, the growth inhibition is 8.3%.

`CCC1(CC)C(=O)N(C(=O)c2ccc(C)cc2)N(C(=O)c2ccc(C)cc2)C1=O`: the growth inhibition is -17.3%.

Regarding `O=c1cc(-c2ccc(F)cc2)oc2ccccc12`, the growth inhibition was 30.4%.

As to `Clc1ccc(N=Cc2ccc(C=Nc3ccc(Cl)c(Cl)c3)cc2)cc1Cl`, the growth inhibition was 11.6%.

As to `COc1ccc2c(c1)[n+]([O-])c(/C(C)=N/NC(=O)c1ccccc1O)c(C)[n+]2[O-]`, the growth inhibition was 0.7%.

On to `CC(=O)c1ccc(C(=O)c2cccnc2)cc1`, for which the growth inhibition is 7.4%.

Turning to `OC1(c2cccc(Cl)c2)C2=NCCCN2c2ccccc21` (stereo not given), the growth inhibition is 5.75%.
